The values below come from PubChem BioAssay (NCI).

Molecules are shown by their SMILES. The panel holds about 83,000 compounds, 20% with a hit somewhere; the sample as a whole holds those more often.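 Cell lines were cultured in 96-well plates, exposed to a single compound concentration, and assessed for percent growth 48 hours later.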 Unmarked numbers belong to inactive results. The source made the active and inactive calls. The calls were made as follows: active = growth percent below 10; inactive = the rest.

Some test systems named below: SK-MEL-2 melanoma; EKVX NSCLC; SN12C renal; UO-31 renal; TK-10 renal; ACHN renal; CAKI-1 renal; A498 renal; CCRF-CEM leukemia; SR leukemia; RPMI-8226 leukemia; OVCAR-8 ovarian; OVCAR-5 ovarian; OVCAR-4 ovarian; SK-OV-3 ovarian; IGROV1 ovarian; OVCAR-3 ovarian; HS 578T breast; NCI/ADR-RES ovarian; MOLT-4 leukemia.
Common to all, as to assay: NCI-60 one-dose screen, 48 h (100 = growth as untreated, 0 = no growth, -100 = all killed)
Common to all, as to conditions: 10 µM unless noted

Regarding `CCSc1oc(C)nc1[P+](c1ccccc1)(c1ccccc1)c1ccccc1`, the growth in the assay with SK-MEL-2 melanoma was 50%; with EKVX NSCLC, 25.9%; in the assay with SN12C renal, 27.7%; in the assay on UO-31 renal, 82.3%; in the assay on TK-10 renal it was 48.1%; in the assay with ACHN renal, 83.4%. Also, the growth in the assay with CAKI-1 renal was 70.6%; in the assay on A498 renal it was 19.3%; with CCRF-CEM leukemia it was 37.7%; in the assay with SR leukemia, 36.2%; in the assay with RPMI-8226 leukemia it was 5.08% (active); in the assay with OVCAR-8 ovarian it was 21.5%. The growth is 69.2% in the assay on OVCAR-5 ovarian; 38.2% with OVCAR-4 ovarian; 28% with SK-OV-3 ovarian; 30.3% with IGROV1 ovarian; 15.8% in the assay on OVCAR-3 ovarian; 56.3% in the assay on HS 578T breast. In the assay on NCI/ADR-RES ovarian, the growth is 97.8%.
Consider `CC(=O)OC(c1ccccc1)C1CCOC1=O` (configuration not stated), for which the growth in the assay with SK-MEL-2 melanoma was 96.5%; in the assay with EKVX NSCLC, 78.8%; in the assay on SN12C renal, 102%; with UO-31 renal, -82.3% (active); in the assay on TK-10 renal, 92.4%; with ACHN renal, 96.5%. Moreover, the growth in the assay with CAKI-1 renal is 75.2%; in the assay with A498 renal, 98.7%; in the assay on CCRF-CEM leukemia it was 109%; with SR leukemia, 122%; in the assay on RPMI-8226 leukemia it was 111%; in the assay with OVCAR-8 ovarian it was 104%. Besides, the growth in the assay on OVCAR-5 ovarian was 86.8%; in the assay on OVCAR-4 ovarian it was 88.3%; with SK-OV-3 ovarian it was 106%; with IGROV1 ovarian it was 102%; in the assay with OVCAR-3 ovarian, 102%; in the assay with HS 578T breast it was 111%. Moreover, the growth in the assay with NCI/ADR-RES ovarian was 97%.
Regarding `Nc1nc(N)c2c(n1)NC(c1ccc(Cl)cc1)C1CCc3ccccc3C1=N2` (configuration not stated), the growth in the assay with SK-MEL-2 melanoma is 102%; with EKVX NSCLC, 35.8%; in the assay with SN12C renal it was 65.9%; in the assay on UO-31 renal it was 55.8%; in the assay on TK-10 renal, 49.2%; in the assay with ACHN renal, 52.7%. For the same molecule, the growth is 37% in the assay on CAKI-1 renal; 69.5% with A498 renal; 51.5% with CCRF-CEM leukemia; 33.1% in the assay on SR leukemia; 41.9% in the assay with RPMI-8226 leukemia; 70.7% in the assay with OVCAR-8 ovarian. Further, the growth was 103% with OVCAR-5 ovarian; 39.2% with OVCAR-4 ovarian; 66.8% in the assay with SK-OV-3 ovarian; 77.2% with IGROV1 ovarian; 40.5% in the assay on OVCAR-3 ovarian; 80.9% in the assay on HS 578T breast. For the same molecule, the growth with NCI/ADR-RES ovarian was 52.5%.
For the molecule `Fc1cccc(-c2ccc3c(c2)C2(CCNCC2)CN3)c1`, the growth with SK-MEL-2 melanoma was 102%; in the assay with EKVX NSCLC, 96.6%; with SN12C renal, 94.9%; in the assay with UO-31 renal it was 88.2%; in the assay on TK-10 renal it was 114%; with ACHN renal it was 100%. Moreover, the growth with CAKI-1 renal was 96.1%; in the assay with CCRF-CEM leukemia it was 119%; in the assay on MOLT-4 leukemia, 91.7%; with SR leukemia, 110%; with RPMI-8226 leukemia it was 95.7%; in the assay on OVCAR-8 ovarian it was 108%. Also, the growth was 103% in the assay on OVCAR-5 ovarian; 92% in the assay with OVCAR-4 ovarian; 112% in the assay with SK-OV-3 ovarian; 97.4% in the assay with IGROV1 ovarian; 105% in the assay with HS 578T breast; 95.5% with NCI/ADR-RES ovarian.
As for `NC(=O)c1c(NC(=O)c2cccs2)sc2c1CCC(=O)C2`, the growth with SK-MEL-2 melanoma is 81.6%; in the assay on EKVX NSCLC, 69.6%; with SN12C renal it was 44.9%; with UO-31 renal, 28.8%; in the assay on TK-10 renal, 59.8%; with ACHN renal, 22%. Also, the growth is -1.29% (active) in the assay with CAKI-1 renal; 8.75% (active) with CCRF-CEM leukemia; 13.6% in the assay on MOLT-4 leukemia; 5.54% (active) with SR leukemia; -13.6% (active) in the assay with RPMI-8226 leukemia; 21.2% in the assay with OVCAR-8 ovarian. Besides, the growth was 22.2% with OVCAR-5 ovarian; -6.38% (active) with OVCAR-4 ovarian; 87.1% in the assay with SK-OV-3 ovarian; 29.7% with IGROV1 ovarian; 13% in the assay with OVCAR-3 ovarian; 35.1% in the assay on HS 578T breast. Also, the growth in the assay with NCI/ADR-RES ovarian is 59.4%.
Consider `O=C(CN1CCCCCC1)Nc1nc2ccc(NCc3ccc(Cl)cc3)cc2s1`, for which the growth with SK-MEL-2 melanoma was 109%; in the assay with EKVX NSCLC, 96.4%; in the assay with SN12C renal, 95.5%; in the assay with UO-31 renal, 88.6%; with TK-10 renal, 110%; with ACHN renal, 88.7%. Besides, the growth in the assay on CAKI-1 renal is 86.1%; in the assay with CCRF-CEM leukemia, 93%; in the assay on MOLT-4 leukemia, 92.4%; in the assay with SR leukemia, 97.2%; in the assay on RPMI-8226 leukemia, 79.3%; in the assay on OVCAR-8 ovarian, 95.3%. Further, the growth with OVCAR-5 ovarian was 98.6%; in the assay with OVCAR-4 ovarian it was 96.3%; with SK-OV-3 ovarian it was 107%; in the assay with IGROV1 ovarian it was 98.4%; in the assay with OVCAR-3 ovarian, 104%; with HS 578T breast, 98%. Also, the growth with NCI/ADR-RES ovarian was 106%.
For `COc1ccc(-c2ccc(-c3ccc(C(=N)N)nc3)s2)cc1Cl`, the growth in the assay with SK-MEL-2 melanoma was 102%; with EKVX NSCLC, 56.4%; in the assay with SN12C renal it was -81.7% (active); with UO-31 renal, -94.8% (active); in the assay with TK-10 renal, 94.5%; in the assay with ACHN renal, -96.2% (active). Further, the growth in the assay on CAKI-1 renal is -90.2% (active); in the assay on CCRF-CEM leukemia, -49% (active); with MOLT-4 leukemia, -49.3% (active); in the assay with SR leukemia, -7.17% (active); in the assay with RPMI-8226 leukemia, -45.4% (active); in the assay on OVCAR-8 ovarian it was -28.5% (active). Moreover, the growth is -37.6% (active) with OVCAR-5 ovarian; -79.5% (active) in the assay on OVCAR-4 ovarian; 97.1% in the assay on SK-OV-3 ovarian; -87.8% (active) in the assay on IGROV1 ovarian; -90.6% (active) with OVCAR-3 ovarian; -48.3% (active) in the assay on HS 578T breast. Further, in the assay with NCI/ADR-RES ovarian, the growth was 37.7%.
